The test addresses PUM1 PUF domain R5-DWG (Homo sapiens, UniProt Q14671 828-1176, C1007D;R1008W;Q1011G). The test is described as follows: yeast three-hybrid, YBZ-1, SC-Leu-His + 0.5 mM 3-AT, 4 days. Particulars: tags: N-Gal4 AD-HA kept; label: inside an RPR1-promoter hybrid RNA with tandem MS2 sites; ssRNA. The gist of the method: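 Repeat regions from input (SC-Leu) and selection (SC-Leu-His + 0.5 mM 3-AT) plates were PCR-amplified and Illumina-sequenced after four days of growth. The cells were strain YBZ-1 with a LexA–MS2 coat fusion and a HIS3 reporter, co-expressing Pumilio-1 PUF domain libraries and matching RNA elements from a centromeric plasmid. The interaction score is the log change in variant frequency from input to selection, taken in log2 with a pseudocount of 1 for absent variants.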
PUM1 PUF domain R5-DWG, sequence (Q14671 828-1176 C1007D/R1008W/Q1011G): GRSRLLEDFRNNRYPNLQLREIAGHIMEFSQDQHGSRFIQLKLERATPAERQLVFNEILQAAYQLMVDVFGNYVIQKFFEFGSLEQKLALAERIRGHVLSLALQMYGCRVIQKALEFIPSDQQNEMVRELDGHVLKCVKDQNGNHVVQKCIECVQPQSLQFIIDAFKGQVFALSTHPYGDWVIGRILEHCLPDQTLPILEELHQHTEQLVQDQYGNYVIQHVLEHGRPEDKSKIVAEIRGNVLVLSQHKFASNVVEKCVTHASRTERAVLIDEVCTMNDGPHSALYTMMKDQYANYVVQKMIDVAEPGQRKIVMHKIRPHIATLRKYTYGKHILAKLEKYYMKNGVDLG
As to “GGCUAGAACUAGUGGAUCCCCCGGCGCCCGGCGGCUCGAGCCCGGGUAAGUGUUAAUAGUCUGCAUGCCGCCGGGCGCCAUGCCUGCAGGUCGACUCUAGAAAACAUG”, the binding signal is 5.02 log2 enrichment (interaction score). As for “GGCUAGAACUAGUGGAUCCCCCGGCGCCCGGCGGCUCGAGCCCGGGUAAGUGUCAAUAGUCUGCAUGCCGCCGGGCGCCAUGCCUGCAGGUCGACUCUAGAAAACAUG”, the binding signal is 2.09 log2 enrichment (interaction score). As for “GGCUAGAACUAGUGGAUCCCCCGGCGCCCGGCGGCUCGAGCCCGGGUAAGUGUGAAUAGUCUGCAUGCCGCCGGGCGCCAUGCCUGCAGGUCGACUCUAGAAAACAUG”, the binding signal was 4.74 log2 enrichment (interaction score). Consider “GGCUAGAACUAGUGGAUCCCCCGGCGCCCGGCGGCUCGAGCCCGGGUAAGUGUAAAUAGUCUGCAUGCCGCCGGGCGCCAUGCCUGCAGGUCGACUCUAGAAAACAUG”, for which the binding signal is 2.74 log2 enrichment (interaction score).

(Values after publication PMC8384837, “Expanding the binding specificity for RNA recognition by a PUF domain”.)
